Reference: PubChem BioAssay (NCI)
About 79,000 compounds went through this panel and 15% of them were active in at least one assay; those are over-represented in the sample as a whole. Calls of active or inactive are those of the source. Rule as the data show it: active = growth inhibition above about 70%; inactive = the rest.

How the values were obtained:
[1] = NCI Yeast Anticancer Drug Screen. Data for the rad50 strain (AID 155);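 also: 0% = growth of vehicle-only cultures of the same strain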; settings: S. cerevisiae rad50 strain growth inhibition, stronger effect = higher value
Method in brief: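 DNA repair mutant yeast, compound exposure, growth read-out; inhibition is taken relative to vehicle.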

[2] = NCI Yeast Anticancer Drug Screen. Data for the mec2-1 strain (AID 157); settings: S. cerevisiae mec2-1 strain, stronger effect = higher value
Method in brief: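 Growth inhibition is read against vehicle-treated controls after compound exposure of the mec2-1 yeast strain, which is defective in DNA damage repair or cell cycle control.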

[3] = NCI Yeast Anticancer Drug Screen. Data for the sgs1 mgt1 strain (AID 161);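 also: 0% = growth of cultures given vehicle only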; settings: S. cerevisiae sgs1 mgt1 strain, stronger effect = higher value
Method in brief: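 This yeast growth screen uses a strain with defined DNA-repair lesions; compound-treated growth is compared with vehicle-treated growth.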

[4] = NCI Yeast Anticancer Drug Screen. Data for the cln2 rad14 strain (AID 165);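 also: 0% = growth equal to vehicle treated cultures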; settings: S. cerevisiae cln2 rad14 strain, stronger effect = higher value
Method in brief: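 Growth inhibition, relative to vehicle-treated controls, is the read-out. The test organism is a yeast strain with defined genetic alterations, cln2 rad14.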

[5] = NCI Yeast Anticancer Drug Screen. Data for the bub3 strain (AID 167); settings: S. cerevisiae bub3 mutant strain, stronger effect = higher value
Method in brief: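 In this screen, a yeast mutant lacking normal mitotic checkpoint function is challenged with compound. Relative growth versus vehicle gives the inhibition value.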

[6] = NCI Yeast Anticancer Drug Screen. Data for the mlh1 rad18 strain (AID 175); settings: S. cerevisiae mlh1 rad18 strain growth inhibition, stronger effect = higher value
Method in brief: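 Cells of a genetically altered yeast strain, deficient in DNA damage repair, were treated with compound. Their growth was then compared with that of vehicle-treated cultures to give inhibition.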

[7] = at 5.0 µM (retest, dose inferred, filed as 0.5)
[8] = at 50.0 µM (retest, dose inferred, filed as 5.0)

Measured: growth inhibition

N=c1n(CC(=O)NC23CC4CC(CC(C4)C2)C3)c2ccccc2n1Cc1ccc(Cl)cc1
active: [1]; at 50.0 µM 92.5% | [2]; at 50.0 µM 93.3% | [3]; at 50.0 µM 93.4% | [4]; at 50.0 µM 92.4% | [5]; at 50.0 µM 91.4% | [6]; at 50.0 µM 90.3%
inactive: [1]; [7] 33% | [1]; [8] 33% | [2]; [7] 13% | [2]; [8] 13% | [3]; [7] 14% | [3]; [8] 14% | [4]; [7] -2% | [4]; [8] -2% | [5]; [7] -2% | [5]; [8] -2% | [6]; [7] 13% | [6]; [8] 13%

[O-]/[N+]1=[N+](\[O-])c2ccccc2CCc2ccccc21
inactive: [1]; [7] -1% | [1]; [8] -4% | [1]; at 50.0 µM 3.8% | [2]; [7] -1% | [2]; [8] 1% | [2]; at 50.0 µM -4.65% | [3]; [7] 4% | [3]; [8] 1% | [3]; at 50.0 µM 40.1% | [4]; [7] -1% | [4]; [8] -4% | [4]; at 50.0 µM 1% | [5]; [7] -1% | [5]; [8] 0% | [5]; at 50.0 µM 15.4% | [6]; [7] -3% | [6]; [8] 3% | [6]; at 50.0 µM 1.6%

COc1c(O)ccc2c1CN1CCc3cc4c(cc3C1C2)OCO4 (stereo not given)
inactive: [1]; [7] 18% | [1]; [8] 50% | [1]; at 50.0 µM 65.9% | [2]; [7] 9% | [2]; [8] 21% | [2]; at 50.0 µM 21.4% | [3]; [7] 9% | [3]; [8] 65% | [3]; at 50.0 µM 49.2% | [4]; [7] 15% | [4]; [8] 22% | [4]; at 50.0 µM -16.2% | [5]; [7] 6% | [5]; [8] 60% | [5]; at 50.0 µM 50.9% | [6]; [7] 11% | [6]; [8] 35%
active: [6]; at 50.0 µM 72.2%

CN1CC(CN2CCCCC2)C(O)C(c2ccccc2)C1 (stereo not given)
inactive: [1]; [7] -3% | [1]; [8] -1% | [1]; at 50.0 µM 10.2% | [2]; [7] -5% | [2]; [8] -1% | [2]; at 50.0 µM -4.5% | [3]; [7] -3% | [3]; [8] 6% | [3]; at 50.0 µM 9.3% | [4]; [7] -5% | [4]; [8] -3% | [4]; at 50.0 µM 34.4% | [5]; [7] -4% | [5]; [8] -8% | [5]; at 50.0 µM 2.65% | [6]; [7] -3% | [6]; [8] -2% | [6]; at 50.0 µM 56.5%

C#CCCOC(=O)CC1=C(C)/C(=C/c2ccc(S(C)=O)cc2)c2ccc(F)cc21 (stereo not given)
inactive: [1]; [7] 23% | [2]; [7] 18% | [3]; [7] 65% | [4]; [7] 43% | [4]; [8] 41% | [5]; [7] 51% | [6]; [7] 21%
active: [1]; [8] 88% | [1]; at 50.0 µM 84.3% | [2]; [8] 84% | [2]; at 50.0 µM 90.2% | [3]; [8] 73% | [3]; at 50.0 µM 88% | [4]; at 50.0 µM 85.2% | [5]; [8] 85% | [5]; at 50.0 µM 86.4% | [6]; [8] 83% | [6]; at 50.0 µM 85.9%

Nc1ccc2c(S(=O)(=O)O)cc(S(=O)(=O)O)cc2c1
inactive: [1]; [7] 3% | [1]; [8] 0% | [1]; at 50.0 µM -21.6% | [2]; [7] 2% | [2]; [8] -1% | [2]; at 50.0 µM -6.25% | [3]; [7] 0% | [3]; [8] -2% | [3]; at 50.0 µM -10.4% | [4]; [7] 3% | [4]; [8] 2% | [4]; at 50.0 µM 61.4% | [5]; [7] 2% | [5]; [8] -2% | [5]; at 50.0 µM 6.3% | [6]; [7] 1% | [6]; [8] -1% | [6]; at 50.0 µM -31.4%

CCCCCN(CCCCC)CCCNc1ccc(C)c2sc3ccccc3c(=O)c12
active: [1]; [7] 98% | [1]; [8] 96% | [1]; at 50.0 µM 98.4% | [2]; [7] 99% | [2]; [8] 98% | [2]; at 50.0 µM 99% | [3]; [7] 99% | [3]; [8] 98% | [3]; at 50.0 µM 99% | [4]; [7] 99% | [4]; [8] 95% | [4]; at 50.0 µM 95% | [5]; [7] 99% | [5]; [8] 96% | [5]; at 50.0 µM 98% | [6]; [7] 99% | [6]; [8] 97% | [6]; at 50.0 µM 97.5%

N/C(=N\OC1(c2ccccc2)OC(=O)C(=O)/C1=C(/O)c1ccccc1)c1ccccc1 (stereo not given)
inactive: [1]; [7] 10% | [2]; [7] 8% | [3]; [7] 13% | [4]; [7] 0% | [5]; [7] 7% | [6]; [7] 4%
active: [1]; [8] 97% | [1]; at 50.0 µM 98% | [2]; [8] 89% | [2]; at 50.0 µM 98.5% | [3]; [8] 87% | [3]; at 50.0 µM 96.6% | [4]; [8] 75% | [4]; at 50.0 µM 78% | [5]; [8] 94% | [5]; at 50.0 µM 98.2% | [6]; [8] 92% | [6]; at 50.0 µM 98.3%

Cc1ccc(S(=O)(=O)OC(COC(=O)c2ccc([N+](=O)[O-])cc2)C2OC(C)(C)OC2C(SCc2ccccc2)SCc2ccccc2)cc1 (stereo not given)
inactive: [1]; [7] 4% | [1]; [8] 10% | [2]; [7] 5% | [2]; [8] 1% | [3]; [7] -1% | [3]; [8] 5% | [4]; [7] 2% | [4]; [8] 8% | [4]; at 50.0 µM 39.2% | [5]; [7] 17% | [5]; [8] 23% | [6]; [7] 6% | [6]; [8] -2%
active: [1]; at 50.0 µM 96.8% | [2]; at 50.0 µM 86.5% | [3]; at 50.0 µM 95.5% | [5]; at 50.0 µM 89% | [6]; at 50.0 µM 93.7%

O=C(NCCCN1CCN(CCCNC(=O)c2cc(-c3ccccc3)nc3ccccc23)CC1)c1cc(-c2ccccc2)nc2ccccc12
active: [1]; [8] 95% | [1]; at 50.0 µM 84.6% | [2]; [8] 95% | [2]; at 50.0 µM 88.7% | [3]; [8] 75% | [4]; at 50.0 µM 86.3% | [5]; at 50.0 µM 86.1% | [6]; [8] 96% | [6]; at 50.0 µM 81.9%
inactive: [1]; [7] 49% | [2]; [7] 30% | [3]; [7] 26% | [3]; at 50.0 µM 8.55% | [4]; [7] 29% | [4]; [8] 41% | [5]; [7] 30% | [5]; [8] 64% | [6]; [7] 38%
